According to paper PMC12751014, “Non-Catalytic Inhibitors of the p38/MK2 Interface: Repurposing Approved Drugs to Target Neuroinflammation in Alzheimer’s Disease” (Journal of Medicinal Chemistry, 2025):
The whole screen tested about 1,900 compounds, of which about 50 (3%) showed an effect of 50% or more. The entries come from a sample that favours strong results as a whole.

target: p38/MK2 protein–protein interaction (VF-p38α / GST-MK2) (Homo sapiens, UniProt Q16539); assay: primary screen, percent of control activity; higher = less effect of the substance; parameters: species or system HEK293T cell lysate transfected with VF-p38α and GST-MK2; unclear (methods say 'quintuplet replicates')
How it was run: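 Lysate of HEK293T cells transfected with Flag-tagged p38α and GST-MK2, complex detected by TR-FRET with anti-Flag-Tb and anti-GST-d2 antibodies. Five replicates per compound. Signal normalised to percent of DMSO control.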

Chain of p38/MK2 protein–protein interaction (VF-p38α / GST-MK2) (Q16539 2-360 limits assumed): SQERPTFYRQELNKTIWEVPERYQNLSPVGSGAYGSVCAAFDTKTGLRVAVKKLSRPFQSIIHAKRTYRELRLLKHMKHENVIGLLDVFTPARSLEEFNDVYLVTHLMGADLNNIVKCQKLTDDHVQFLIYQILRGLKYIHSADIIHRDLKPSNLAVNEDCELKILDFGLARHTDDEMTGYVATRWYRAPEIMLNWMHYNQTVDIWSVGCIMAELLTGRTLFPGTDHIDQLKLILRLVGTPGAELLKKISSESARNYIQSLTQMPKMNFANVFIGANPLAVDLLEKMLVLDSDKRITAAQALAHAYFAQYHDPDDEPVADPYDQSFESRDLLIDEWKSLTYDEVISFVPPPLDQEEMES

Structure (SMILES) | Pct of control
OCc1c[nH]c2ccccc12 | 76.2%
Cc1cc(=O)[nH]c(=S)[nH]1 | 101%
CN(c1ncccc1CNc1nc(Nc2ccc3c(c2)CC(=O)N3)ncc1C(F)(F)F)S(C)(=O)=O.Cl | 76.7%
CCOc1nc2cccc(C(=O)OC(C)OC(=O)OC3CCCCC3)c2n1Cc1ccc(-c2ccccc2-c2nn[nH]n2)cc1 (stereo not shown) | 32.4%
CCCCCCNC(=O)n1cc(F)c(=O)[nH]c1=O | 110%
CCC(NC(C)C)C(O)c1ccc(O)c(O)c1.CS(=O)(=O)O (stereo not shown) | 90%
O=C(c1ccc(F)cc1)C1CCN(CCn2c(=O)[nH]c3ccccc3c2=O)CC1 | 84.3%
COc1ccc(COc2cc3oc(=O)c4cc(C(C)O)ccc4c3cc2OC)cc1 (stereo not shown) | 78.7%
CN(C)c1ccc(C(=O)NCCCCCCC(=O)NO)cc1 | 96.2%
Cc1ccc(-n2sc(=O)n(Cc3ccc(F)cc3)c2=O)cc1 | 114%
Cl.NC1CC1c1ccccc1 (stereo not shown) | 91.7%
CC(=O)NS(=O)(=O)c1ccc(NC(=O)c2ccccc2C(=O)O)cc1 | 96.2%
CS(=O)(=O)Nc1ccc([N+](=O)[O-])cc1Oc1ccccc1 | 95.3%
COc1cc2nc(N3CCN(C(=O)C4CCCO4)CC3)nc(N)c2cc1OC.Cl.O.O (stereo not shown) | 23.3%
CS(=O)(=O)CCNCc1ccc(-c2ccc3ncnc(Nc4ccc(OCc5cccc(F)c5)c(Cl)c4)c3c2)o1 | 88.1%
CCCNC(C)C(=O)Nc1ccccc1C (stereo not shown) | 96.3%
O=C1c2c(O)cccc2C(C2OC(CO)C(O)C(O)C2O)c2cc(CO)cc(O)c21 (stereo not shown) | 92%
COc1ccc2cccc(CCNC(C)=O)c2c1 | 90.6%
CC(=O)CCCCn1c(=O)c2c(ncn2C)n(C)c1=O | 88.5%
CCOC(=O)c1ccc(N2NC(=O)C(=Cc3ccc([N+](=O)[O-])o3)C2=O)cc1 | 34.2%
CC(=O)Nc1cccc(-n2c(=O)n(C3CC3)c(=O)c3c(Nc4ccc(I)cc4F)n(C)c(=O)c(C)c32)c1 | 93.7%

Structure (SMILES) | Pct of control
CC(C)N(CCC(=O)c1ccc2ccccc2c1)Cc1ccccc1.Cl | 26.2%
O=[N+]([O-])C=Cc1ccc2c(c1)OCO2 | 40.3%
O=c1c(O)c(-c2ccc(O)c(O)c2)oc2cc(O)cc(O)c12 | 68%
N#CC(=Cc1ccc(O)c(O)c1)C(=O)NCc1ccccc1 | 95.3%
Cc1c(Cl)cccc1Nc1ccccc1C(=O)O | 99.2%
COc1ccc(-c2cnc3c(-c4cccc5ncccc45)cnn3c2)cc1 | 23.2%
O=C(O)CC1CC(c2ccccc2)=NO1 (stereo not shown) | 86.5%
COc1ccc(-c2ccc3ncc4c(c3c2)n(-c2ccc(N3CCNCC3)c(C(F)(F)F)c2)c(=O)n4C)cn1.O=C(O)C=CC(=O)O | 45%
CCOC(=O)n1ccn(C)c1=S | 98.2%
CO/N=C(\C(=O)N[C@@H]1C(=O)N2C(C(=O)O)=C(CSC(=O)c3ccco3)CS[C@H]12)c1csc(N)n1.Cl | 115%
NC(N)=NS(=O)(=O)c1ccc(N)cc1 | 105%
Cc1cc(O)c2c(c1)C(=O)c1cccc(O)c1C2=O | 94%
CN(C)CC(c1ccc(O)cc1)C1(O)CCCCC1 (stereo not shown) | 98.6%
O=C(CCCCCCC(=O)Nc1ccc([C@H]2O[C@@H](CSc3nc(-c4ccccc4)c(-c4ccccc4)o3)C[C@@H](c3ccc(CO)cc3)O2)cc1)NO | 20.4%
CC(=Cc1ccc(C(=O)O)cc1)c1ccc2c(c1)C(C)(C)CCC2(C)C | 78.8%
O=S(=O)(CC1CS1)c1ccc(Oc2ccccc2)cc1 (stereo not shown) | 95%
Cl.Cl.O=C1c2c(O)ccc(O)c2C(=O)c2c(NCCNCCO)ccc(NCCNCCO)c21 | 92%
COc1ccc(S(=O)(=O)N(C(C)=O)c2ccccc2C=Cc2cc[n+]([O-])cc2)cc1 | 89.4%
c1cc(-c2cnn3cc(-c4ccc(N5CCNCC5)cc4)cnc23)c2cccnc2c1 | 10.1%
CNC(=O)c1cc(Oc2ccc(NC(=O)Nc3ccc(Cl)c(C(F)(F)F)c3)cc2)ccn1.Cc1ccc(S(=O)(=O)O)cc1 | 69.1%
Cc1nn(-c2ccccc2)c(C)c1C=NN1CCN(Cc2ccccc2)CC1 | 85.5%

Structure (SMILES) | Pct of control
O=C(c1ccccc1)c1ccc2n1CCC2C(=O)O (stereo not shown) | 97.5%
N#Cc1c(O)c2c(-c3ccc(-c4ccccc4O)cc3)csc2[nH]c1=O | 94.7%
O=c1cc(-c2cccc3c2Sc2ccccc2S3)oc(N2CCOCC2)c1 | 88.7%
O=C(OC1Cc2c(O)cc(O)cc2OC1c1cc(O)c(O)c(O)c1)c1cc(O)c(O)c(O)c1 (single isomer, unassigned; (-)) | 32.5%
CCc1ccc(CCOc2ccc(CC3SC(=O)NC3=O)cc2)nc1 (stereo not shown) | 97.3%
O=c1cc[nH]c(=S)[nH]1 | 98.2%
O=C(COc1cccc2c(=O)[nH]ccc12)c1ccccc1 | 89.7%
CN1CCc2cc3c(cc2C1C1OC(=O)c2c1ccc1c2OCO1)OCO3 (single isomer, unassigned; (+)) | 93.7%
CC(C)(C)CC(C)(C)c1ccc(O)c(Cc2ccc(Cl)cc2Cl)c1 | 88.3%
Cc1ccc(Sc2cncc3sc(C(N)=O)cc23)cc1 | 96.8%
Cl.OC(CCN1CCCCC1)(c1ccccc1)C1CC2C=CC1C2 (stereo not shown) | 117%
Cc1onc(-c2ccccc2)c1-c1ccc(S(N)(=O)=O)cc1 | 91.8%
Cc1cc(-c2ncc(CC(=O)Nc3ccc(-c4cnccn4)cn3)cc2C)ccn1 | 98%
CC(COc1ccccc1)N(CCCl)Cc1ccccc1.Cl (stereo not shown) | 85.4%
CC(C)c1onc(-c2c(Cl)cccc2Cl)c1COc1ccc(C=Cc2cccc(C(=O)O)c2)c(Cl)c1 | 16.5%
CCn1cc(C(=O)O)c(=O)c2ccc(C)nc21 | 103%
COc1ccc(-c2nc3ccc(C4=NNC(=O)CC4C)cc3[nH]2)cc1 (stereo not shown) | 74.1%
Cc1cc(C(=O)CN2CCCC2)c(C)n1-c1ccc(F)cc1 | 88.5%
NC(=O)Nc1cc(-c2cccc(F)c2)sc1C(=O)NC1CCCNC1 (stereo not shown) | 74.3%
CCn1nc(C(=O)O)c(=O)c2cc3c(cc21)OCO3 | 86.4%
Cc1cccc(C#Cc2ccccc2)n1 | 29.7%

Structure (SMILES) | Pct of control
COC1CCN(C(=O)c2cc(Cc3n[nH]c(=O)c4ccccc34)ccc2F)CC1 | 95.8%
CCCC(NC(=O)C(C#N)=Cc1cccc(Br)n1)c1ccccc1 (stereo not shown) | 20.3%
COc1cc2nc(N3CCN(C(=O)C4COc5ccccc5O4)CC3)nc(N)c2cc1OC.CS(=O)(=O)O (stereo not shown) | 41.5%
O=C1C(Cl)=C(N2CCOCC2)C(=O)N1c1ccc(Cl)c(Cl)c1 | 35.9%
CC1CCc2c(N3CCC(O)CC3)c(F)cc3c(=O)c(C(=O)O)cn1c23 (stereo not shown) | 90.3%
CC(=O)Nc1ccc(C(=O)Nc2ccccc2N)cc1 | 96.8%
NNC(=O)c1ccncc1 | 86.5%
O=C(O)C=CC(=O)O.c1ccc2nc(N3CCNCC3)ccc2c1 | 98.6%
COc1cccc2c1C(=O)c1c(O)c3c(c(O)c1C2=O)CC(O)(C(=O)CO)CC3OC1CC(N)C(OC2CCCCO2)C(C)O1 (stereo not shown) | 56.6%
CC(C)CCN1c2nc(Nc3cc(F)c(O)c(F)c3)ncc2N(C)C(=O)C1C (stereo not shown) | 86.7%
O=C1c2cccc(O)c2C(=O)c2c(O)cc(CO)cc21 | 33.9%
Cc1cc([N+](=O)[O-])ccc1NS(=O)(=O)c1cc(Cl)ccc1Cl | 87.8%
Oc1c(Br)cc(Br)c2cccnc12 | 104%
O=P1(NCCCl)OCCCN1CCCl (stereo not shown) | 91.1%
CN(C)CCCN1c2ccccc2Sc2ccc(Cl)cc21.Cl | 90.9%
Cc1cc(Nc2ncnc3ccc(-c4ccc(CNCCS(C)(=O)=O)o4)cc23)ccc1Oc1ccn2ncnc2c1 | 24.2%
Cl.Cn1c(CCCC(=O)O)nc2cc(N(CCCl)CCCl)ccc21 | 99.1%
CCCCCCOC(=O)N=C(N)c1ccc(NCc2nc3cc(C(=O)N(CCC(=O)OCC)c4ccccn4)ccc3n2C)cc1 | 94.2%
CC12CCC3c4ccc(O)cc4CCC3C1CCC2=O (stereo not shown) | 88.5%
